Measured potencies and affinities stand elsewhere. Results filed as inconclusive are left out. Calls of active or inactive are those of the source.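 How the source made its calls: active means compound whose fitted half-maximal potency lies at or below double its highest tested dose in every test; inconclusive means tests disagree, or a flat partial loss, or a poor fit; inactive means every test inactive.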
Assay: HepG2 cell cytotoxicity, dose response, cytotoxicity control, CellTiter-Glo luminescence, dry powder, set 20 (AID 1117291)
Details: HepG2 viability, CellTiter-Glo ATP luminescence, 72 h; series mostly up to 26 µM; activity change, negative = cytotoxicity: at the top concentration

Q: Which “activity change, negative = cytotoxicity” value does the source give for `COc1ccc(C(=O)O)cc1S(=O)(=O)Nc1cc(C(F)(F)F)ccc1N(C)C` here?
A: Its value is -10.8% (inactive).

Q: With `COc1ccc(C(=O)Nc2cc(C(F)(F)F)ccc2N2CCCC2)cc1S(=O)(=O)O` as the compound, how does the “activity change, negative = cytotoxicity” value read?
A: The value was -12% (inactive).

Q: Which “activity change, negative = cytotoxicity” value does the source give for `CC(=O)N1CCN(C(=O)C2(NC(=O)NC(C)(C)C)CCCCC2)CC1` here?
A: Its value is -12.5% (inactive).

Q: With `CC(=O)N1CCN(C(=O)C2(NC(=O)Nc3cccc(F)c3)CCCCC2)CC1` as the compound, how does the “activity change, negative = cytotoxicity” value read?
A: The value was 1.14% (inactive).

Q: Which “activity change, negative = cytotoxicity” value does the source give for `CC(=O)N1CCN(C(=O)C2(NC(=O)Nc3ccc(F)cc3)CCCCC2)CC1` here?
A: The value was 9.85% (inactive).

Q: Which “activity change, negative = cytotoxicity” value does the source give for `COc1ccc(C(=O)Nc2cc(F)ccc2N2CCCCC2)cc1S(=O)(=O)O` here?
A: Its value is -9.22% (inactive).

Q: Which “activity change, negative = cytotoxicity” value does the source give for `NC(=NCCc1c[nH]c2ccccc12)NS(=O)(=O)c1cc(F)ccc1F` here?
A: The value was -6.37% (inactive).

Q: Which “activity change, negative = cytotoxicity” value does the source give for `CC(=O)N1CCN(C(=O)C(C)(C)NC(=O)Nc2ccc(C)cc2)CC1` here?
A: Its value is -8.86% (inactive).

Q: With `Cc1ccccc1S(=O)(=O)Nc1cc(C(F)(F)F)ccc1N1CCCCC1` as the compound, how does the “activity change, negative = cytotoxicity” value read?
A: The value was -22.7% (inactive).

Q: For `CC(=O)N1CCN(C(=O)C2(NC(=O)Nc3ccccc3F)CCCCC2)CC1`, which outcome is on record?
A: Its outcome is “inactive”.

Q: With `COc1ccc(C(=O)O)cc1S(=O)(=O)Nc1cc(C(F)(F)F)ccc1N1CCOCC1` as the compound, how does the “activity change, negative = cytotoxicity” value read?
A: The value was -30.4% (inactive).

Q: Which “activity change, negative = cytotoxicity” value does the source give for `Cc1ccc(NC(=O)NC2(C(=O)N3CCOCC3)CCCCC2)cc1` here?
A: Its value is -22.2% (inactive).

Q: Which “activity change, negative = cytotoxicity” value does the source give for `O=[N+]([O-])c1ccc(S(=O)(=O)Nc2cc(C(F)(F)F)ccc2N2CCCCC2)c([N+](=O)[O-])c1` here?
A: Its value is -4.65% (inactive).

Q: With `CC(=O)N1CCN(C(=O)C2(NC(=O)Nc3ccc(C)cc3)CC2)CC1` as the compound, how does the “activity change, negative = cytotoxicity” value read?
A: The value was -23.3% (inactive).

Q: With `CC(=O)N1CCN(C(=O)C2(NC(=O)NCCc3ccccc3)CCCCC2)CC1` as the compound, how does the “activity change, negative = cytotoxicity” value read?
A: Its value is -25% (inactive).

Q: With `CC(=O)N1CCN(C(=O)C2(NC(=O)Nc3ccc(C(C)C)cc3)CCCCC2)CC1` as the compound, how does the “activity change, negative = cytotoxicity” value read?
A: Its value is -21.6% (inactive).

— PubChem BioAssay AID1117291 (Broad Institute, 2014)
